# Laboratory results from PubChem BioAssay (NCI).
# The panel holds about 83,000 compounds, 20% with a hit somewhere; the sample as a whole holds those more often.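 Values shown are percent growth following 48 h exposure of cells in 96-well plates to a single concentration of compound; below 10 was considered active.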 Unmarked numbers belong to inactive results. Active and inactive are the calls of the source.
# Tests used:
# Assay in all cases: NCI-60 one-dose screen, 48 h (100 = growth as untreated, 0 = no growth, -100 = all killed)
# Settings in all cases: 10 µM unless noted
# NCI-H23 lung = tested on: NCI-H23 lung
# NCI-H226 lung = tested on: NCI-H226 lung
# NCI-H322M lung = tested on: NCI-H322M lung
# HOP-62 NSCLC = tested on: HOP-62 NSCLC
# NCI-H460 lung = tested on: NCI-H460 lung
# HOP-92 NSCLC = tested on: HOP-92 NSCLC
# NCI-H522 lung = tested on: NCI-H522 lung
# A549/ATCC NSCLC = tested on: A549/ATCC NSCLC
# 786-0 renal = tested on: 786-0 renal
# COLO 205 colon = tested on: COLO 205 colon
SMILES,growth (NCI-H23 lung),growth (NCI-H226 lung),growth (NCI-H322M lung),growth (HOP-62 NSCLC),growth (NCI-H460 lung),growth (HOP-92 NSCLC),growth (NCI-H522 lung),growth (A549/ATCC NSCLC),growth (786-0 renal),growth (COLO 205 colon)
COc1ccc2c3ccnc(C(F)(F)F)c3n(CCCCN)c2c1,54.6%,52.4%,65.3%,40.1%,47.1%,-22.3% (active),11.4%,77%,54.5%,10.7%
CC1(C)CC[C@]2(C(=O)O)CC[C@]3(C)C(=CC[C@@H]4[C@@]5(C)C/C(=C/c6cccnc6)[C@H](O)C(C)(C)[C@@H]5CC[C@]43C)[C@@H]2C1,6.1% [100 µM] (active),-23% [100 µM] (active),-17% [100 µM] (active),-2.51% [100 µM] (active),-16.7% [100 µM] (active),-21.8% [100 µM] (active),-8.98% [100 µM] (active),5.82% [100 µM] (active),5.39% [100 µM] (active),-73% [100 µM] (active)
COc1cc(C(=O)/C=C/c2c(-c3ccc(F)cc3)nc3sccn23)cc(OC)c1OC,56.5%,76.1%,29.9%,61.3%,-1.39% (active),-14.9% (active),-18.2% (active),41.1%,61.5%,12.3%
Cc1ccc(S(=O)(=O)Nc2ccccc2)cc1N,90.8%,95.6%,97%,86.2%,99.5%,75.2%,23.5%,81.3%,99.8%,119%
C=C(C)[C@@H]1CC[C@]2(COC(=O)c3ccccc3C(=O)O)CC[C@]3(C)[C@H](CC[C@@H]4[C@@]5(C)CC[C@H](OC(=O)c6ccccc6C(=O)O)C(C)(C)[C@@H]5CC[C@]43C)[C@@H]12,6.7% [100 µM] (active),25.9% [100 µM],30.7% [100 µM],3.17% [100 µM] (active),19.7% [100 µM],-22.3% [100 µM] (active),46.8% [100 µM],51.3% [100 µM],1.64% [100 µM] (active),99.3% [100 µM]
CCCCC(CC)COC(=O)C[N+](C)(C)CCOC(c1ccccc1)c1ccccc1 (stereo not given),42%,54.1%,88.7%,60.6%,65.2%,-12.2% (active),-24.5% (active),88.3%,77.7%,-28% (active)
CCCCNC(=O)NS(=O)(=O)Cc1ccccc1,114%,107%,118%,107%,111%,94.4%,102%,101%,99%,118%
COc1ncc(-c2ccc3nccc(C#CCCCCC(=O)NO)c3c2)cc1NS(=O)(=O)c1ccc(F)cc1F,29.6%,9.85% (active),7.5% (active),4.48% (active),6.53% (active),-27.7% (active),-21.7% (active),-12.7% (active),-14.5% (active),-44.5% (active)
C=CCCC1(C)NC(=O)NC1=O (stereo not given),96.5%,105%,108%,84%,104%,87.1%,86.1%,93.4%,93.5%,102%
Cc1cccc(C[C@H](NC(=O)Nc2ccc(Cl)cc2F)C(=O)N[C@@H]2C(=O)N3C[C@H](O)C[C@H]3C(=O)N3CCCC[C@H]3C(=O)N[C@@H](C)C(=O)N3C[C@H](C)C[C@H]3C(=O)O[C@H]2C)c1,25.7%,20.9%,34%,24%,2.42% (active),-7.02% (active),14.7%,17.9%,11%,-30.9% (active)
O=C1CN(Cc2ccc(C(=O)NO)cc2)C(=O)[C@@H](Cc2ccccc2)N1,100%,104%,102%,102%,103%,102%,98.2%,96.4%,95.8%,114%
O=C(NCCCNC(=O)OCc1ccc2cccc(O)c2n1)OCc1ccc2cccc(O)c2n1,70%,71.1%,59.4%,32.1%,26.1%,33.9%,18.4%,47.5%,60.1%,29.6%
COc1ccc(OC)c(NC=O)c1,101%,103%,111%,98.1%,105%,101%,103%,105%,104%,108%
Fc1cc2[nH]ncc2c2c3c(c(-c4cn[nH]c4C(F)(F)F)nc12)C1CCC3C1 (stereo not given),-4.72% (active),4.86% (active),0.591% (active),-19.4% (active),1.8% (active),17.1%,-2.89% (active),-6.2% (active),2.72% (active),-74.7% (active)
O=c1[nH]c2cc(Cl)c(Cl)cc2n2cc3ncccc3c12,90.6%,89.2%,97.9%,80.6%,62.8%,87.3%,43.8%,91.2%,92.2%,90.4%
Clc1ccccc1/C=N\Nc1ccccn1,84.9%,80.8%,111%,83.8%,99.2%,83.9%,91.7%,93.6%,113%,95.7%
CCOC(=O)Nc1ccc2c(c1)/C(=N\NC(=S)NC)c1ccccc1-2,93.8%,107%,92.3%,108%,65.1%,85.9%,68%,55.7%,64.4%,106%
CCCC[C@@H](C=O)NC(=O)[C@H](CC(C)C)NC(=O)[C@H](CC(C)C)NC(=O)OCc1ccccc1,-17.1% (active),-54.1% (active),15.1%,11.8%,0.451% (active),-35.2% (active),-0.189% (active),71.3%,-10% (active),-3.03% (active)
O=C(Nc1ccccc1)Nc1ccc(C(=O)/C=C/c2ccc(N3CCCC3)cc2)cc1,92.3%,78%,83.2%,63%,78.7%,73.8%,31.7%,75.5%,93.9%,66.6%
C=C(C)[C@@H]1CC[C@]2(C)[C@H](CC=C3[C@@H]4[C@@H](C)[C@H](C)CC[C@]4(C(N)=O)CC[C@]32C)[C@@]1(C)CCC#N,6.47% [100 µM] (active),-22.2% [100 µM] (active),0.378% [100 µM] (active),-1.03% [100 µM] (active),-38.4% [100 µM] (active),-37.7% [100 µM] (active),-6.12% [100 µM] (active),9.82% [100 µM] (active),-36.5% [100 µM] (active),-78.9% [100 µM] (active)
c1ccc(-c2nnc(-c3c[nH]c4ncccc34)s2)cc1,92.6%,87.9%,95.7%,98.6%,96.4%,104%,87.7%,95.6%,104%,115%
O=C(N/N=C\c1cc(Cl)ccc1O)N/N=C/c1cc(Cl)ccc1O,45.7%,73%,74.7%,54%,16.1%,21%,14%,26.2%,78%,46.3%
Fc1cc2[nH]ncc2c2c3c(c(-c4cn[nH]c4)nc12)CCCC3,-14.5% (active),1.53% (active),2.77% (active),-10.6% (active),1.29% (active),-7.43% (active),-9.92% (active),1.75% (active),12.1%,-43.8% (active)
N#C/C(=C(/O)CCCO)c1nc2ccccc2c(=O)[nH]1,91.2%,93.7%,105%,99%,111%,84.9%,95%,95.3%,102%,130%
Brc1ccc(-c2nnc3c4[nH]ccc4ncn23)cc1,88.3%,96.7%,91%,92.6%,90.1%,69.6%,80.9%,91.8%,94%,109%
CCN(CC)CCS(=O)(=O)CCNc1ccnc2cc(Cl)ccc12,-18.4% (active),30.1%,56.8%,22.5%,2.87% (active),26.4%,-50.5% (active),71.9%,10.2%,-44.5% (active)
